# From PubChem
# EWS-Fli inh – inhibitors of EWS/Fli oncoprotein transcriptional activity; A673 NR0B1-luciferase reporter, viability-normalised; inhibition, % at 12.6 µM; 0.67% of 350,000 active; AID 651661;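 active means mean inhibition of at least 50% after viability correction, with every replicate also passing that limit; inconclusive means mean reaches 50% but only one of two replicates passes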;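 further: firefly luciferase signal divided by Alamar Blue viability fluorescence both relative to DMSO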
# LMP1 NFkB inh – Epstein-Barr LMP1 NF-kappaB reporter inhibition | LMP1-induced NF-kappaB luciferase reporter cells, luminescence | inhibition, % at 12.5 µM | 0.69% of 350,000 active | AID 504558; in the data active means inhibition above about 41%; inconclusive means no clear call, values can overlap the other calls
# TROY NFkB inh – TROY signaling inhibition | Q293 LMP1-TROYcd NF-kB luciferase reporter, 4 h | inhibition, % at 10 µM | 0.98% of 360,000 active | AID 1347056;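 active means compounds whose plate-normalised and pattern-corrected inhibition of the luciferase reporter signal at the single screening dose is 50% or more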
# PAX8 reporter – inhibitors of PAX8 transcriptional activity in RMG-I cells; RMG-I TPO-luciferase reporter, SteadyGlo, 24 h; inhibition, % at 12.6 µM; 1.2% of 360,000 active; AID 652154;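 active means mean replicate inhibition at least 60% with every replicate also reaching 60%; inconclusive means only one of the two criteria is met; inactive means mean below 60% and not all replicates reaching 60%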;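 further: luciferase light reporting Pax8 driven TPO promoter activity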
# LGR2 inh – blocks bursicon-induced cAMP signaling via Drosophila LGR2. HEK293 LGR2, CRE-luciferase, bursicon-stimulated, 4 h. inhibition, % at 9.99 µM. 0.35% of 380,000 active. AID 720647;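 active means drop in luminescence signal, shown as inhibition above about 50% in the replicate tests, limit read from the data, passing the limit was not always enough; inconclusive means probably only some replicates passing the limit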;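 further: agonist challenge used bursicon conditioned medium at about half maximal strength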
# TWEAK Fn14 block – inhibitors of TWEAK-Fn14 interaction signaling | inhibition, % at 10 µM | 2% of 360,000 active | TWEAK-stimulated Fn14 reporter cells, luciferase luminescence, 8 h | AID 1159606; in the data active means inhibition above about 50%
# A number is an active result; – = inactive; ? = inconclusive; · = not tested or not shown. This is a sample that favours compounds with a hit; in the whole collection about 3.1% have one here.
SMILES,EWS-Fli inh,LMP1 NFkB inh,TROY NFkB inh,PAX8 reporter,LGR2 inh,TWEAK Fn14 block
Cc1ccc2nc(SCC(=O)c3c(N)n(C)c(=O)n(C)c3=O)[nH]c2c1,53.6,–,–,–,–,–
CC(C)(C)C(=O)OCc1nc(-c2ccc(C(F)(F)F)cc2)cs1,–,–,73.3,–,–,–
Oc1ccc(C[C@H]2CNC(=S)N2CC2CCCN2C[C@H](Cc2ccc(O)cc2)N2C[C@H](Cc3ccc(O)cc3)N(CC3CCCCC3)C2=S)cc1 (stereo partly drawn),–,–,–,91,–,96
COCCOC(=O)N1C(=O)[C@@]2(c3cc(C#CC4=CCCCC4)ccc31)[C@H](C(=O)NC[C@H](O)c1ccccc1)[C@H]1C(=O)O[C@H](c3ccccc3)[C@H](c3ccccc3)N1[C@@H]2c1ccc(O)cc1,–,·,·,–,·,·
COc1cc(N2C(=O)C=CC2=O)ccc1N1C(=O)C=CC1=O,60.4,48.8,–,115.4,·,–
c1ccc(-c2nn(-c3ccccc3)[n+](-c3ccccc3)n2)cc1,–,–,–,77.0,–,–
COc1ccc(N(CC(=O)Nc2ccc3c(c2)OCO3)S(=O)(=O)c2ccccc2)cc1,–,–,–,–,–,–
O=C(NCCc1csc(-c2cccnc2)n1)c1ccccc1,–,–,–,–,–,–
CN1C(=O)c2cc(NC(=O)Nc3ccccc3F)ccc2OC[C@@H]2O[C@H](CC(=O)O)CC[C@H]21,–,·,·,–,–,·
CN(C[C@H]1[C@H](c2ccccc2)[C@@H](CO)N1C(=O)c1ccccc1)C(=O)C1CCC1,–,·,·,–,–,·
COc1cnn(-c2ccc(C)cc2)c(=O)c1SCc1ccccc1,·,47.3,–,·,–,–
C/C=C/c1ccc([C@@H]2[C@H](CO)N(C(=O)CC)C23CN(CCC(F)(F)F)C3)cc1,–,·,·,–,–,·
COc1ccc(NC(=O)C2CCCN(S(=O)(=O)c3cccc4nonc34)C2)c(OC)c1 (stereo not drawn),–,63,–,–,·,–
CCCCN1C(=O)C2(OCCCO2)c2cccc(C)c21,–,–,–,–,–,100
COc1ccccc1S(=O)(=O)N[C@H]1CC[C@@H](CCNC(=O)C2CC2)O[C@H]1CO,–,·,·,–,–,·
COc1ccc(/C=C/C(=O)c2cc(F)ccc2OC(=O)c2ccc(OC)c(OC)c2)cc1OC,–,–,–,–,–,–
CC(C)N=c1scc(-c2cccs2)n1/N=C/c1ccc(O)c(O)c1O,·,–,–,–,–,54
C[C@@H]1CN([C@@H](C)CO)C(=O)c2cccc(NC(=O)NC3CCCCC3)c2O[C@@H]1CN(C)S(=O)(=O)c1ccc(Cl)cc1,–,·,·,–,–,·
COc1ccc(NC(=O)C(OC)c2ccccc2)cc1Cl (stereo not drawn),·,–,–,–,–,–
COc1cc(CNc2ccc3[nH]c(=O)[nH]c3c2)ccc1OCc1ccccc1Cl,–,–,–,–,–,53
CC(C)NC(=O)Nc1ccc2c(c1)C(=O)N([C@H](C)CO)C[C@@H](C)[C@@H](CN(C)Cc1ccc(Oc3ccccc3)cc1)O2,–,·,·,–,–,·
COc1ccc(NC(=O)C(Sc2nnc(-c3ccncc3)n2-c2ccccc2C)c2ccccc2)cc1Cl (stereo not drawn),–,–,–,115,–,–
O=C(O)c1ccc(-n2cccc2/C=C2/NC(=O)N(c3ccccc3)C2=O)cc1,–,–,68,–,–,–
COc1cccc(N2CCN(c3ncnc4c3cnn4-c3ccc(C)cc3C)CC2)c1,–,–,80,102,?,106
C[C@@H]1CCCCO[C@@H](CN(C)C(=O)Nc2ccccc2)[C@@H](C)CN([C@@H](C)CO)C(=O)c2cc(NS(=O)(=O)c3ccc(Cl)cc3)ccc2O1,–,·,·,–,–,·
SMILES,EWS-Fli inh,LMP1 NFkB inh,TROY NFkB inh,PAX8 reporter,LGR2 inh,TWEAK Fn14 block
CN(C)C(=O)c1ccc(-c2ccc([C@H]3[C@H](CO)N4C(=O)CN(C(=O)C5CC5)C[C@@H]34)cc2)cc1,–,·,·,–,–,·
COc1ccc(-n2ncc3c(N4CCN(Cc5ccccc5)CC4)ncnc32)cc1,–,–,61,–,–,81
C[C@@H]1CCCCO[C@@H](CN(C)C(=O)C2CCCCC2)[C@@H](C)CN([C@H](C)CO)C(=O)c2cc(NS(=O)(=O)c3ccc(Cl)cc3)ccc2O1,–,·,·,–,–,·
Cc1c(C2(O)CCCCC2)[nH]c2cc(C(F)(F)F)ccc12,–,–,–,–,–,–
COc1ccc(NC(=O)N[C@H]2CC[C@@H](CCNC(=O)Nc3cc(F)ccc3F)O[C@H]2CO)cc1,·,·,·,·,–,·
C[C@H](CO)N1C[C@H](C)[C@H](CN(C)C(=O)NC2CCCCC2)Oc2ccc(NC(=O)CCCCCC(=O)Nc3ccccc3N)cc2C1=O,·,·,·,·,–,·
COc1cc(SC)ccc1C(=O)Nc1ccc(Cl)cn1,83.6,67.9,73.8,–,99.7,90.8
CCCC#Cc1cnc2c(c1)C(=O)N([C@@H](C)CO)C[C@@H](C)[C@H](CN(C)S(=O)(=O)c1cccc(OC)c1)O2,–,·,·,–,–,·
Cc1cc(C(=O)COC(=O)c2ccccc2O)c(C)n1CC1CCCO1 (stereo not drawn),84,87,90,81,100,106
C[C@@H](NC(=O)C[C@@H]1C=C[C@H](NC(=O)c2cccnc2)[C@@H](CO)O1)c1ccccc1,–,·,·,–,–,·
Cc1ccc(-n2cc(C(=O)c3cc(Cl)ccc3O)cc(C#N)c2=O)cc1,·,–,–,–,–,–
O=CC1=C(c2ccccc2)Oc2ccccc2O1,–,–,–,–,–,58
CCOC(=O)c1nnc(-c2ccccc2)nc1Sc1ccccc1Cl,·,–,–,·,·,57
CN(C)CCNC(=O)C(=O)c1c(-c2ccccc2)cc2ccccn12,–,–,–,–,–,–
Cc1cc(=O)n(C)c2ccccc12,–,–,–,–,–,–
CC(C)NC(=O)N(C)C[C@H]1Oc2cc(C#CC(C)(C)O)ccc2S(=O)(=O)N([C@H](C)CO)C[C@@H]1C,–,·,·,·,–,·
O=C(C[C@@H]1CC[C@@H]2[C@H](COC[C@@H](O)CN2S(=O)(=O)c2cccc(Cl)c2)O1)Nc1ccc(-c2ccccc2)cc1,–,·,·,83.0,–,·
CO[C@@H]1CN(C)C(=O)c2ccc(NC(C)=O)cc2OC[C@H](C)N(C(=O)C2CC2)C[C@H]1C,–,·,·,–,–,·
N#Cc1ccc(-c2cccs2)nc1SCc1cccnc1,54,·,–,–,–,–
Cc1ccccc1C(=O)NCCCCc1ccccc1,·,–,–,–,–,–
